Screening results (PubChem BioAssay)
TDP1 cell CPT – growth inhibition of DT40 Tdp1-/-;hTDP1 cells with camptothecin (screen for TDP1 inhibitors). chicken DT40 Tdp1-/-;hTDP1 cells + 20 nM CPT, ATP luminescence, 48 h. 12% of 420,000 active. AID 686979. Potency, µM (titrated, usually from 46.2 µM), for the others: top-dose activity change, negative = growth inhibition, most hits filed as inhibitors; also: potency is read from the fitted curve at half-maximal effect; nearly all actives have a fitted effect of over 55% in size
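Chicken DT40 Tdp1-/- cells complemented with human TDP1, 400 cells/well, exposed to compounds plus 20 nM camptothecin for at least 48 h at 37 C; viability read as ATP content by CellTiter-Glo luminescence.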
DT40 TDP1 no CPT – qHTS for Inhibitors of human tyrosyl-DNA phosphodiesterase 1 (TDP1): qHTS in cells in absence of CPT; DT40 Tdp1-/- hTDP1 cells, no CPT, ATP luminescence, 48 h; Potency, µM (highest dose often 46.2 µM), inactives show top-dose activity change, negative = growth inhibition, actives largely listed as inhibitors; 15% of 420,000 active; AID 686978, 2013; also: potency is read from the fitted curve at half-maximal effect; nearly all actives have a fitted effect of over 55% in size
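Cells were dispensed at 400 per well, compounds added by pin tool, plates incubated ≥48 hr at 37 °C, then CellTiter-Glo added for 30 min at room temperature before luminescence reading. Line: DT40 Tdp1-/- complemented with hTDP1; camptothecin omitted.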
HT1080 IDH1KD tx – toxicity to HT-1080 IDH1 knockdown cells (counter line); HT-1080 IDH1 knockdown viability, ATP luminescence, 48 h; Potency, µM (highest dose often 46.1 µM), inactives show top-dose activity, negative = toxicity, most hits filed as cytotoxic; 2% of 360,000 active; AID 686971;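 also: potency is read from the fitted curve at half-maximal effect; 0% = DMSO wells and -100% = cell-free medium wells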
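In this qHTS, HT-1080 cells depleted of IDH1 are exposed for 48 h at 37 °C to compound titrations. Toxicity is scored from CellTiter-Glo luminescence, with DMSO as full viability and medium alone as none.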
HT1080-NT tox – kills 2HG-producing HT-1080-NT fibrosarcoma cells | Potency, µM (top dose mostly 46.1 µM), for inactives: at the highest dose activity, negative = less viability, actives largely listed as cytotoxic | AID 686970 | HT-1080-NT fibrosarcoma viability, CellTiter-Glo ATP luminescence, 48 h | 1.6% of 360,000 active;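 also: NT is the 2HG producing partner of a matched IDH1 knockdown line; potency is read from the fitted curve at half-maximal effect; 0% = DMSO-treated cells and -100% = media-only wells without cells; nearly all actives have a fitted effect of over 55% in size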
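750 cells/well, RPMI + 5% FBS; 2 h settle, compound pin-transfer, 48 h at 37 degrees C. CellTiter-Glo 10 min RT, luminescence. Normalized to DMSO and media-only wells.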
IL1B secr inh – inflammasome signaling inhibition, IL-1 beta readout. THP-1 LPS/ATP IL-1B secretion, AlphaLISA, 16 h; stronger effect = lower value. activity change, % at 57.5 µM. 4.7% of 360,000 active. AID 743279; in the data active = activity change below about -50%; inconclusive = mostly about -30% to -49%
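Secreted IL-1B measured by AlphaLISA bead assay after 16 h compound exposure of THP-1 cells; compounds (final up to 57.5 uM) added 1 h before LPS (250 ng/mL) and ATP (1.25 mM) stimulation; lower signal means less secretion.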
* = called active by the depositor. Hits are enriched below; roughly 19% of the tested compounds scored in any of these assays. Unless noted, calls follow the shape of the dose curve; as a rule, active = well fitted curve in the direction sought with a large enough effect; inconclusive = small, poorly fitted or top-dose-only effect, or another doubt; inactive = no such curve, though single readings can be large; an effect the other way counts as inactive or inconclusive. Unless noted, % is scaled to controls: 0 for no effect and ±100 for the full control effect.

What do the screens show for `Cc1ccc(C)c(N2CCN(C(=O)c3cccn3-c3nnc(N4CCCCC4)s3)CC2)c1`?
TDP1 cell CPT: inconclusive; DT40 TDP1 no CPT: 14.6µM*

What do the screens show for `Oc1cccc(CN2CCOCC2)c1O`?
TDP1 cell CPT: 25.9µM*; DT40 TDP1 no CPT: inconclusive; HT1080 IDH1KD tx: 6.0%; HT1080-NT tox: 13.6%; IL1B secr inh: -5.4

What do the screens show for `CCc1ccc(S(=O)(=O)c2cn(C)c3cc(OC)c(OC)cc3c2=O)cc1`?
TDP1 cell CPT: inconclusive; DT40 TDP1 no CPT: inconclusive; HT1080 IDH1KD tx: -1.9%; HT1080-NT tox: -2.4%; IL1B secr inh: 0.0

How did O=C(CSc1n[nH]c(=O)n1C1CC1)Nc1cc(Cl)ccc1Oc1ccccc1 do in these assays?
TDP1 cell CPT: 16.4µM*; DT40 TDP1 no CPT: 14.6µM*; HT1080 IDH1KD tx: -18.6%; HT1080-NT tox: -22.1%; IL1B secr inh: -14.7

What do the screens show for `OCCNCCCOc1cc(Cl)ccc1Cl`?
TDP1 cell CPT: inconclusive; DT40 TDP1 no CPT: 18.4µM*; HT1080 IDH1KD tx: -17.9%; HT1080-NT tox: inconclusive; IL1B secr inh: -2.3

Results for COc1cc2c(cc1OC)CN(C(=O)c1sc(-c3cnccn3)nc1C)CC2 ?
TDP1 cell CPT: -12.9%; DT40 TDP1 no CPT: inconclusive; HT1080 IDH1KD tx: -1.6%; HT1080-NT tox: -1.5%; IL1B secr inh: -7.2

What do the screens show for `COc1ccc(OC)c(CCNC(=O)c2ccc3c(c2)N(Cc2ccc(C)cc2)CCS3)c1`?
TDP1 cell CPT: inconclusive; DT40 TDP1 no CPT: 23.1µM*

Results for CC(=O)NCC1CCN(C(=O)C2CCC(=O)N(CCc3cccc(F)c3)C2)CC1 (stereo unspecified) ?
TDP1 cell CPT: 8.6%; DT40 TDP1 no CPT: 6.6%; HT1080 IDH1KD tx: 3.2%; HT1080-NT tox: -16.1%; IL1B secr inh: 4.2

Results for CCCCCCCCC(=O)N/N=C/c1cccc(Br)c1 ?
TDP1 cell CPT: 1.3%; DT40 TDP1 no CPT: 1.6%; HT1080 IDH1KD tx: 14.7%; HT1080-NT tox: 2.3%; IL1B secr inh: -59.9*

How did N#C/C(=C\c1ccccc1OCC(=O)O)c1nc2ccccc2[nH]1 do in these assays?
TDP1 cell CPT: -13.4%; DT40 TDP1 no CPT: 34.1%; HT1080 IDH1KD tx: 8.7%; HT1080-NT tox: 5.5%; IL1B secr inh: 0.0

What do the screens show for `O=C(/C(Cl)=C/Nc1ccc(Br)cn1)C(F)(F)F`?
TDP1 cell CPT: -9.4%; DT40 TDP1 no CPT: -16.7%; HT1080 IDH1KD tx: -10.1%; HT1080-NT tox: -5.6%; IL1B secr inh: 20.9

What do the screens show for `O=C(O)/C=C/c1cnc2ccccc2c1`?
TDP1 cell CPT: 8.4%; DT40 TDP1 no CPT: -20.9%; HT1080 IDH1KD tx: 16.2%; HT1080-NT tox: 17.7%; IL1B secr inh: 16.5

What do the screens show for `O=C(Cc1cccnc1)N[C@@H]1CC[C@H](CCn2cc(Cc3ccccc3)nn2)O[C@@H]1CO`?
TDP1 cell CPT: -4.7%; DT40 TDP1 no CPT: -0.8%; HT1080 IDH1KD tx: 9.7%; HT1080-NT tox: 21.6%; IL1B secr inh: -7.0

What do the screens show for `C=CCOc1c(Cl)cc(C(=S)N2CCCC2)cc1OCC`?
TDP1 cell CPT: 5.8µM*; DT40 TDP1 no CPT: 7.31µM*; HT1080 IDH1KD tx: 9.2µM*; HT1080-NT tox: inconclusive; IL1B secr inh: 2.2

How did COc1cc(SC#N)ccc1N=Cc1c(C)[nH]n(-c2ccc(C)c(C)c2)c1=O do in these assays?
TDP1 cell CPT: 3.26µM*; DT40 TDP1 no CPT: 2.59µM*; HT1080 IDH1KD tx: 14.6µM*; HT1080-NT tox: 20.6µM*; IL1B secr inh: -97.8*

Results for CCCCC(=O)OCC(=O)c1cc(C)n(-c2c(C)n(C)n(-c3ccccc3)c2=O)c1C ?
TDP1 cell CPT: 6.4%; DT40 TDP1 no CPT: -25.0%; HT1080 IDH1KD tx: 3.7%; HT1080-NT tox: 6.4%; IL1B secr inh: 0.0
